# Measurements as given in PubChem BioAssay AID1030 (National Center for Advancing Translational Sciences (NCATS), 2008).
# Hit rate of the full screen: of about 220,000 compounds, about 16,000 (7.3%) were called active. Not shown: some 25% with an inconclusive outcome. The call rests on the fitted dose curve; in most records, active means well fitted inhibition curve with a large enough effect (not every such curve was filed as active); inconclusive means small, poorly fitted or top-dose-only effect, or another doubt; inactive means no such curve, though single readings can be large or run the other way. Many of the other results were omitted from the sample, so actives are more common in it than they were.
# Molecular target: Aldehyde dehydrogenase 1A1 (Homo sapiens) (UniProt P00352)
# Sequence (P00352 whole entry, looked up): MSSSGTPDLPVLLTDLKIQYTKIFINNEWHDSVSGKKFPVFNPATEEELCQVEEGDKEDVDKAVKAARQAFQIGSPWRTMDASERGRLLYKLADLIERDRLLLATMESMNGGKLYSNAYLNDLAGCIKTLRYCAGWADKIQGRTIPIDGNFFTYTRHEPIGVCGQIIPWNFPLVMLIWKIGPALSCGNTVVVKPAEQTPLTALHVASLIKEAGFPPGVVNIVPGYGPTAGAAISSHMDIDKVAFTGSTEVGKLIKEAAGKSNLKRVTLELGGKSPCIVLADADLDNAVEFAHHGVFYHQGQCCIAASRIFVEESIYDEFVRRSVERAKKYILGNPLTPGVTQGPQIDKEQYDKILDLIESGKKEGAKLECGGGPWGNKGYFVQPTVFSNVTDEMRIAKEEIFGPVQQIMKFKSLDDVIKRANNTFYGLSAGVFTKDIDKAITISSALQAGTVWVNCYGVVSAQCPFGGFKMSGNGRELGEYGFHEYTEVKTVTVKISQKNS
# Assay: qHTS Assay for Inhibitors of Aldehyde Dehydrogenase 1 (ALDH1A1);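 on activity, negative = inhibition: plate controls were no enzyme wells and a reference inhibitor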
# Conditions: Purified ALDH1A1, NADH fluorescence, propionaldehyde substrate; series mostly up to 75.3 µM; activity, negative = inhibition: at the top concentration
# Potency means the concentration at half of the fitted maximal effect.
Compound,"activity, negative = inhibition",Potency
CCOn1c(=O)c(=O)n(O)c2ccccc21,-5.96% (inactive),
O=C(Oc1ccccc1C(=S)N1CCCCC1)c1cc([N+](=O)[O-])cc([N+](=O)[O-])c1,,8.91 µM (active)
COc1ccccc1C1CCN(c2ccc([N+](=O)[O-])cn2)CC1,-3.06% (inactive),
Cn1cnc([N+](=O)[O-])c1Sc1n[nH]c(N)n1,0.133% (inactive),
COc1ccc(S(=O)(=O)Nc2ccc(S(=O)(=O)N3CCCCC3)cc2)cc1OC,,0.562 µM (active)
Cc1nc2ccccc2c2oc(C(=O)NCCCN3CCC(C)CC3)cc12,-1.82% (inactive),
Cc1cc(NC(=O)CN2C(=O)NC(C)(CCc3ccccc3)C2=O)no1 (stereo not drawn),0.49% (inactive),
Cc1ccnc(NC(=O)c2ccco2)n1,-4.29% (inactive),
Cn1nc(-c2ccccc2)c(CO)c1Sc1ccccc1,-3.87% (inactive),
COC(=O)c1cc(NC(=O)c2ccco2)ccc1N1CCOCC1,-6.16% (inactive),
CC(O)[C@@H](N)C(=O)O (stereo partly drawn),16.9% (inactive),
CCOC(=O)c1sc2nc(SC)nc(-c3ccccc3)c2c1N,-4.78% (inactive),
COc1cc(NC(=O)CSc2nnc3ccc(-c4ccncc4)nn23)cc(OC)c1,10.7% (inactive),
CC(=O)Nc1ccc(C(=O)/C=C/c2ccc[nH]2)cc1,-1.58% (inactive),
CC(=O)Nc1ccc(C(=O)OCC(=O)Nc2ccc([N+](=O)[O-])cc2C(F)(F)F)cc1,-0.0444% (inactive),
CCOC(=O)C1(CCOc2ccccc2)CCN(C(=O)c2cncs2)CC1,-4.17% (inactive),
CCN(CC)N=Nc1cccc(NC(C)=O)c1,0.592% (inactive),
CC(C)(C)[C@H]1C=C(C(=O)NCc2ccccc2)O[C@@H](OCc2ccc(CO)cc2)C1,-0.163% (inactive),
CC(=O)Nc1nc(N(C)C)nc(N(C)C)n1,5% (inactive),
O=C1C(c2[nH]c3ccccc3c2O)=Nc2ccccc21,,15.8 µM (active)
COc1cc(OC)cc(-c2nnc(SCC(=O)Nc3ccc(C(=O)O)cc3)s2)c1,-8.2% (inactive),
O=c1cnnc(Nc2ccccc2F)[nH]1,9.78% (inactive),
O=C(COc1cccc(F)c1)Oc1ccc(C(=O)c2ccccc2)cc1,,28.2 µM (active)
Cc1cc(C)c(NC(=O)c2oc3ccccc3c2COc2ccccc2)c(C)c1,11.3% (inactive),
CCSc1nnc(NC(=O)Cc2ccccc2OC)s1,-5.35% (inactive),
Cn1cnnc1Sc1ccc(CN2CCN(C3CCCC3)C(CCO)C2)o1 (stereo not drawn),-6.89% (inactive),

Compound,"activity, negative = inhibition",Potency
Cc1ccc(-n2[nH]c(C)c(/C=N/N3C(=O)c4cccc5cccc(c45)C3=O)c2=O)cc1,4.67% (inactive),
CCc1ccc(NC2Nc3cc(C)nn3S2)cc1 (stereo not drawn),,10 µM (active)
COC(=O)C(C)NC(=O)COc1ccc2ccccc2c1 (stereo not drawn),1.95% (inactive),
Cc1cc(Cl)ccc1NNC(=O)c1snnc1C,4.29% (inactive),
CC(=O)NCCC(=O)Nc1cc(S(=O)(=O)N2CCOCC2)ccc1N1CCOCC1,0.246% (inactive),
O=C(c1ccco1)N1CCN(c2cccc(Cl)c2)CC1,-4.35% (inactive),
CCCCC(=O)Nc1ccc(C(=O)Nc2cc(C(F)(F)F)ccc2Cl)cc1,19.1% (inactive),
C=CCNc1nc(Nc2ccc(Cl)cc2)nc(OC)n1,5.03% (inactive),
Clc1cccc(N=C2NN=C(c3ccc4c(c3)OCCO4)CS2)c1,,28.2 µM (active)
O=C1OCC2=C1C(c1ccccc1)CC(=O)N2c1cccc(F)c1 (stereo not drawn),2.06% (inactive),
CC1=C(C(=O)Nc2ccc(Cl)cc2)C(c2ccco2)NC(=O)N1 (stereo not drawn),7.11% (inactive),
O=C(c1ccc(Cl)cc1)c1cnc(Nc2ccccc2)s1,9.26% (inactive),
O=[N+]([O-])c1cc(S(=O)(=O)Nc2cccc(Cl)c2)ccc1N=Nc1c(O)[nH]c2ccccc12,7.9% (inactive),
Clc1ccc(-c2cc(-c3ccccn3)on2)c(Cl)c1,17% (inactive),
COc1cccc(NC(=O)NCc2ccc(F)cc2)c1,5.85% (inactive),
CCCCN1C(=O)/C(=C(/C#N)C(N)=O)c2ccccc21,,7.08 µM (active)
CCN(CC)CCN(C(=O)c1ccc(N2C(=O)CCC2=O)cc1)c1nc2cc3c(cc2s1)OCO3,,20 µM (active)
COc1ccc(N2CCN(C(C)=C3C(=O)c4ccccc4C3=O)CC2)cc1,2.48% (inactive),
O=C(c1ccco1)N1CCN(C(=O)C2c3ccccc3Oc3ccccc32)CC1,,8.91 µM (active)
COC(=O)c1ccc(CN2CCN(CCCc3ccccc3)C(CCO)C2)cc1 (stereo not drawn),-0.394% (inactive),
COc1ccc(C(=O)Nc2ccc(S(=O)(=O)NC(C)C)cc2)cc1,1.37% (inactive),
Cc1cccc(Oc2c([N+](=O)[O-])c(=O)n(C)c3ccccc23)c1,,3.16 µM (active)
C=CCN(C(=O)c1cc(C)cc(C)c1)C1(C(=O)Nc2ccccc2)CCN(C(C)C)CC1,7.62% (inactive),
Cc1ccc(Cl)cc1NC(=O)COC(=O)CC(C)(C)C,,8.91 µM (active)
COc1ccc(/C=N/N=C2/C(=O)Nc3ccccc32)cc1O,-10.8% (inactive),
CC(C)(C)N(Cc1ccccc1)C(=O)COC(=O)CCc1c[nH]c2ccccc12,-11.5% (inactive),

Compound,"activity, negative = inhibition",Potency
COC(=O)Cc1c(O)ccn(Cc2cccc(C(F)(F)F)c2)c1=O,,inactive
CCCN(C(=O)CSc1nnnn1C)c1c(N)n(Cc2ccccc2)c(=O)[nH]c1=O,3.4% (inactive),
CCOC(=O)CSc1nnc(CNc2nc(-c3ccccc3)cs2)n1C,-3.03% (inactive),
O=C(CN1CCN(c2ccc(O)cc2)CC1)Nc1cc(S(=O)(=O)N2CCOCC2)ccc1Cl,,25.1 µM (active)
Cc1ccc(-c2noc(CSc3nnnn3-c3ccccc3)n2)cc1,,7.08 µM (active)
O=C(/C=N/O)Nc1ccccc1,10.4% (inactive),
O=C(CSC(=S)N1CCOCC1)c1ccccc1,-11.8% (inactive),
CCOc1ccc(-n2cnc3c(=O)[nH]c(N)nc32)cc1,6.63% (inactive),
CC(C)c1nc2sc3c(c2c(=O)n1N)CC(C)(C)OC3,11.1% (inactive),
O=C(O)c1ccc(NC(=O)c2cn(-c3ccccc3)nc2-c2ccc(Cl)cc2)cc1,1.24% (inactive),
CC(=O)NC1=NN(C(C)=O)C(C)(CCS(=O)(=O)c2ccc(Cl)c(Cl)c2)S1 (stereo not drawn),-5.25% (inactive),
CCN(CC)C(=O)Oc1ccc(OC(=O)N(CC)CC)cc1,-3.17% (inactive),
CCOC(=O)c1c(NC(=O)CCl)sc(C(=O)N(CC)CC)c1C,,10 µM (active)
Cc1cc(Cl)ccc1C(=O)C1CCCN(C(=O)CCN2CCCO2)C1 (stereo not drawn),-15.5% (inactive),
C=CCN(CC=C)CCOc1ccccc1[N+](=O)[O-],-17% (inactive),
CCCN1CCN(CCCNC(=O)CN2C(=O)COc3ccccc32)CC1,-0.825% (inactive),
CCOc1ccccc1-n1c(SCC(=O)N2CCCC2)nnc1-c1ccoc1C,5.97% (inactive),
COc1cc(C(=O)NC(=S)NCc2ccco2)cc(OC)c1OC,,5.01 µM (active)
Cc1cccc(N2CCN(C(=O)c3ccccc3NC(=O)C3CCCCC3C(=O)O)CC2)c1 (stereo not drawn),-1.92% (inactive),
CCOC(=O)C(=Cc1ccccc1OC)C(=O)OCC,-3.21% (inactive),
CCC(c1nnnn1Cc1ccco1)N(CCc1ccccc1)Cc1cc2cccc(C)c2[nH]c1=O (stereo not drawn),,7.94 µM (active)
C=CCn1c2ccccc2c2nnc(SCc3[nH]c(=O)[nH]c3C(=O)CCCCC(=O)OCC)nc21,,10 µM (active)
COc1ccc(NC(=O)CCNS(=O)(=O)c2ccc3c(c2)c(=O)n(C)c(=O)n3C)cc1OC,4.29% (inactive),
CC(C)(C)C1CCC(C(=O)Nc2cccnc2)CC1 (stereo not drawn),-3.75% (inactive),
O=S1(=O)CCN2C(=N1)SC1=C2CCN(Cc2ccccc2)C1,13.5% (inactive),
COc1ccc(F)cc1C(=O)C1CCCN(C(=O)CCc2ccccn2)C1 (stereo not drawn),-4.22% (inactive),

Compound,"activity, negative = inhibition",Potency
COc1ccc(OC)c(-n2nnnc2SCC(=O)Nc2cc(C)ccc2OC)c1,-7.65% (inactive),
Cc1cc(/C=C2\SC(=Nc3ccc(N4CCOCC4)cc3)N(C)C2=O)c(C)n1-c1cccnc1,-3.64% (inactive),
CCOC(=O)C1=C(CN2CCc3ccccc32)NC(=O)NC1c1cccc([N+](=O)[O-])c1 (stereo not drawn),-7.14% (inactive),
O=C(CNC1CCCCC1)NCC1(c2ccccc2)CCCC1,3.69% (inactive),
COc1ccc(/C=C/C2=CC(C)(C)NC(=S)N2)c(OC)c1,,0.708 µM (active)
Cc1cc(O)c(NC(=O)c2ccc(C)c([N+](=O)[O-])c2)cc1C,13.5% (inactive),
O=C(C(=O)N1CCc2ccccc2C1)N1CCc2ccccc2C1,8.43% (inactive),
N#Cc1ccc(Oc2ccc(C(F)(F)F)cc2NC(=O)c2ccc(F)cc2)cc1,0.449% (inactive),
C/C(=N\NC(=O)c1ccc(CSc2nc(C)cc(C)n2)cc1)C1CCCCC1,,3.55 µM (active)
COc1ccc(N2CCN(Cc3nnc(-c4ccccc4)o3)CC2)cc1,2.42% (inactive),
Cn1c(=O)c2c(nc(N3CCCCCC3)n2CC(=O)c2ccc(Br)cc2)n(C)c1=O,-2.72% (inactive),
Cc1ccc(S(=O)(=O)N(CC(=O)NCCSC2CCCCC2)c2ccccc2F)cc1,-12.3% (inactive),
O=C(O)CCCC(=O)Nc1ccc(Oc2cccc(C(F)(F)F)c2)nc1,9.57% (inactive),
Cn1cc(/C=C/C(=O)N2CCCC(C(=O)c3ccc(C(F)(F)F)cc3)C2)cn1 (stereo not drawn),9.43% (inactive),
Nc1ccc(C(=O)OCC(=O)NC2CCS(=O)(=O)C2)cc1[N+](=O)[O-] (stereo not drawn),-0.662% (inactive),
CC(=O)Nc1ccn(Cc2c(F)cccc2Cl)n1,11.3% (inactive),
COc1ccccc1NC(=S)N1CCC(NC(=O)C23CC4CC(CC(C4)C2)C3)CC1,-1.91% (inactive),
O=C(CN1CCSCC1)N/N=C/c1ccc(F)cc1F,,31.6 µM (active)
CC(C)NC(=O)NC(=O)COC(=O)c1ccc(NC(=O)CC#N)cc1,6.29% (inactive),
Cc1nnsc1C(=O)Nc1cccc(Cl)c1C,3.33% (inactive),
COc1ccc(/C=N/NC(=O)c2ccncc2)cc1CN1CCCc2ccccc21,-1.8% (inactive),
Cc1cnc(C(=O)OCC(=O)N2CCc3ccccc32)cn1,,3.16 µM (active)
Cc1ccc(C(=O)O)cc1N1C(=O)CCCC1=O,14% (inactive),
CCN(CC)C(=O)Oc1ccc(Br)cc1C(=O)Nc1ccc(F)c(Cl)c1,4.26% (inactive),
COCCn1c(Cc2cccn2C)nnc1SCC(=O)Nc1nccs1,-8.29% (inactive),
